Consider 15 compounds from PubChem BioAssay.

Test [1] can be described thus: A549 cell viability effects, profiling panel, calcein-AM fluorescence, 48 h, basal (AID 1162). To be noted: higher = more signal.
The nature of test [2]: adipocyte viability effects, profiling panel, cell-based, 3T3-L1 adipocytes, calcein-AM fluorescence, 48 h, basal (AID 1163). Conditions: 3T3-L1 adipocytes viability, higher = more signal.
Test [3] can be described thus: HepG2 cell viability effects, profiling panel, calcein-AM fluorescence, 48 h, basal (AID 1164). To be noted: higher = more signal.
A short description of test [4]: MM1S cell viability effects, profiling panel, calcein-AM fluorescence, 48 h, basal (AID 1165).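 Also: viability of MM1S multiple myeloma cells under basal unstimulated conditions.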 Conditions: higher = more signal.
A short description of test [5]: basal RPMI8226 viability, no added stimulus, profiling panel, cell-based, calcein-AM fluorescence, 48 h, PK04 Diversity Set (AID 1166).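 Also: cells grown under basal conditions without added stimulus.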 Conditions: RPMI8226 myeloma viability, higher = more signal.
Test [6] in a line: basal HepG2 mitochondrial membrane potential changes, profiling panel, cell-based, JC-1 fluorescence, 24 h, 100 nL compound (AID 1167). Conditions: higher = more signal.
Test [7] in a line: basal 3T3-L1 adipocyte mitochondrial potential changes, profiling panel, cell-based, JC-1 fluorescence, 3T3-L1 adipocytes, 24 h, 100 nL compound (AID 1168). To be noted: JC-1 mitochondrial fluorescence, higher = more signal, called active from +8 up or from −8 down.
Test [8] is described as follows: basal RPMI8226 mitochondrial membrane potential changes, profiling panel, cell-based, JC-1 fluorescence, 24 h, 100 nL compound (AID 1169). Conditions: RPMI8226 myeloma, JC-1 mitochondrial potential fluorescence, higher = more signal.
A short description of test [9]: basal MM1S mitochondrial membrane potential changes, profiling panel, cell-based, JC-1 fluorescence, 24 h, 100 nL compound (AID 1170). To be noted: higher = more signal.
The nature of test [10]: A549 lung cancer cell viability effects, profiling panel, resazurin fluorescence, 24 h, PK04 Diversity Set (AID 1171). To be noted: higher = more signal, called active from +8 up or from −8 down.

Active and inactive are the calls of the source.
Also: test concentration not given here.

Consider `O=C1C2C=CC(C(O)c3ccc(-c4ccccc4)s3)N(Nc3ccccc3)C2C(=O)N1c1ccccc1` (stereo not given), for which the z-score was -0.574 in [1]; -1.35 in [2]; 0.128 in test [3]; -0.338 in test [4]; -1.45 in test [5]; -1.75 in [6]. Moreover, the z-score in [7] was 0.0226 (inactive); in [8], 0.054; in test [9], -0.271; in [10], 0.0364 (inactive).

As for `[N-]=[N+]=NCc1ccccc1[C@H]1OC(c2ccc(OCCCO)cc2)=N[C@@]1(Cc1ccccc1)C(=O)N1CCCCC1`, the z-score in test [1] was 0.562; in test [2] it was -0.359; in test [3] it was 0.505; in test [4] it was -0.085; in test [5], -0.909; in [6] it was 0.732. The z-score in [7] is -0.677 (inactive); in [8] it was -0.931; in test [9] it was -0.854; in [10], 0.151 (inactive).

On to `C#CCN1[C@@H](Cc2ccc(O)cc2)C(=O)O[C@H](Cc2ccccc2)[C@@H]1/C=C/C1CC1`, for which the z-score in test [1] is -2.82; in test [2], -0.145; in [3] it was -3.44; in [4] it was -3.22; in [5], -3.96; in test [6], -3.57. The z-score in test [7] was -0.0548 (inactive); in test [8], -1.23; in test [9], -0.744; in test [10], -1.01 (inactive).

As to `CN1CCC(CCCO)=CC1c1cccs1` (stereo not given), the z-score is 0.251 in test [1]; 0.335 in test [2]; 0.369 in test [3]; 0.277 in [4]; 0.0383 in test [5]; -0.927 in test [6]. The z-score in test [7] is -1.51 (inactive); in test [8] it was 0.247; in test [9] it was 0.00928; in [10], -0.0596 (inactive).

On to `C=CC[C@@]1(C(=O)N2CCCCC2)N=C(c2ccc(OCCCO)cc2)O[C@@H]1c1ccccc1N=[N+]=[N-]`, for which the z-score in [1] is -0.637; in [2], 2.03; in test [3], -0.441; in test [4], -1.23; in test [5], -2.71; in test [6], 1.02. Also, the z-score in [7] was 1.21 (inactive); in test [8], -0.982; in test [9], -1.66; in test [10] it was -1.5 (inactive).

In the case of `C=CCC(OC(C)=O)[C@@H]1[C@@H](N(Cc2cc3ccccc3o2)C(=O)Cc2ccc(OC)cc2)c2cc(OCCCO)ccc2N1C(=O)c1ccc2ccccc2c1` (stereo not given in full), the z-score is 0.0348 in test [1]; 0.25 in test [2]; 0.663 in [3]; 0.817 in [4]; -0.668 in test [5]; 1.4 in [6]. The z-score in test [7] was -0.38 (inactive); in [8], -0.0277; in [9], 1.11; in test [10] it was -1.34 (inactive).

With `O=C1O[C@@H](c2ccccc2)[C@@H](c2ccccc2)N2[C@@H](c3ccc(OCCO)cc3)[C@]3(C(=O)Nc4ccc(C#CCCO)cc43)[C@@H](C(=O)NC[C@H](O)c3ccccc3)[C@H]12`, the z-score in test [1] was 0.225; in [2] it was -0.0616; in test [3] it was 0.808; in [4] it was -0.301; in test [5], 0.407; in test [6], -0.821. Besides, the z-score in test [7] is -1.33 (inactive); in test [8], -0.479; in test [9], -0.468; in test [10], -0.293 (inactive).

Take `CCOC(=O)C1=CCC(c2ccc(F)cc2)N(S(=O)(=O)c2ccc(C)cc2)C1` (stereo not given): the z-score in test [1] is -1.02; in test [2] it was -1.12; in [3], -0.444; in test [4] it was -0.434; in test [5] it was -1.5; in test [6], -0.717. The z-score was -1.01 (inactive) in test [7], 0.641 in test [8], -1.66 in [9] and -0.0491 (inactive) in test [10].

On to `COCCOC(=O)N1C(=O)[C@@]2(c3cc(C#CCCO)ccc31)[C@H](c1ccc(O)cc1)N1[C@H](c3ccccc3)[C@H](c3ccccc3)OC(=O)[C@H]1[C@@H]2C(=O)N1CCN(c2ncccn2)CC1`, for which the z-score was -0.858 in [1]; -0.721 in [2]; -0.753 in test [3]; -0.0852 in [4]; 0.248 in test [5]; 0.0243 in test [6]. Further, the z-score in test [7] is -1.45 (inactive); in test [8], -0.139; in test [9], -0.611; in test [10], 0.838 (inactive).

As to `CN(C)CCCCCCNC(=O)[C@@H]1C[C@@H]2C(=O)N[C@@H](CCCC[N+](C)(C)C)C(=O)N2[C@@H]1c1ccc(O)cc1`, the z-score in test [1] is -0.974; in test [2], 0.334; in test [3] it was -0.646; in [4], -1.51; in [5], 0.131; in [6], -0.108. The z-score is -0.302 (inactive) in test [7], 0.185 in test [8], -0.313 in test [9] and -0.994 (inactive) in test [10].

With `CC(C)[Si](C#CCCCC#N)(Oc1ccccc1Br)C(C)C`, the z-score was 0.551 in test [1]; -0.924 in test [2]; 0.235 in test [3]; -0.887 in test [4]; -0.181 in test [5]; -0.247 in test [6]. Also, the z-score in [7] is -0.183 (inactive); in [8], -0.756; in test [9], 0.2; in [10], -0.0106 (inactive).

Regarding `C=CC[C@]12N=C(c3ccc(OCCCO)cc3)O[C@H]1c1ccccc1N(CCS(=O)(=O)c1ccccc1)C2=O`, the z-score in [1] was 0.289; in [2], 0.839; in [3], 0.324; in test [4] it was -1.68; in test [5], -0.916; in test [6], 0.134. Also, the z-score in [7] was 1.73 (inactive); in test [8], -1.01; in [9], -1.25; in test [10] it was -1.02 (inactive).

`C#CCNCc1ccccc1`: the z-score was -0.29 in [1]; -0.0255 in test [2]; 0.331 in [3]; 0.612 in test [4]; -0.523 in [5]; -0.221 in test [6]. Besides, the z-score in test [7] was -0.815 (inactive); in [8], -0.804; in [9], -0.00594; in test [10] it was 0.0196 (inactive).

With `COc1cc(CO)cc(I)c1O[C@H]1C=C(C(=O)NCCO)C[C@@H](NC[C@@H]2CCCO2)[C@@H]1O`, the z-score is 1 in [1]; -0.134 in [2]; 0.7 in test [3]; 0.583 in test [4]; 0.327 in [5]; 0.65 in test [6]. In addition, the z-score in test [7] is 0.239 (inactive); in [8], -0.18; in [9], -1.9; in test [10], 0.222 (inactive).

For the compound `C#CCOc1ccc(C[C@@H](C(=O)OC)N(CC#C)[C@@H](/C=C/C2CC2)[C@H](O)Cc2ccccc2)cc1`, the z-score was -1.05 in test [1]; -0.303 in [2]; -2.42 in test [3]; -2.3 in test [4]; -2.19 in test [5]; -1.15 in test [6]. For the same compound, the z-score is -0.00867 (inactive) in test [7], -0.79 in test [8], -0.524 in test [9] and 0.313 (inactive) in test [10].
